Assay [1] is described as follows: NCI Yeast Anticancer Drug Screen. Data for the rad50 strain (AID 155).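 Also: 0% = growth of vehicle-only cultures of the same strain.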 The settings on record: S. cerevisiae rad50 strain growth inhibition, hits give high values. In outline: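 Yeast carrying a defined DNA repair defect were exposed to test compounds, and growth was compared with vehicle-treated controls to give percent inhibition.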
Assay [2] in a line: NCI Yeast Anticancer Drug Screen. Data for the mec2-1 strain (AID 157). The settings on record: S. cerevisiae mec2-1 strain, hits give high values. Summed up:
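mec2-1 yeast strain, carrying an alteration in DNA damage repair or cell cycle control, was exposed to compounds; growth inhibition was measured relative to vehicle-treated controls.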

Assay [3] is described as follows: NCI Yeast Anticancer Drug Screen. Data for the sgs1 mgt1 strain (AID 161).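 Also: 0% = growth of cultures given vehicle only.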 Conditions: S. cerevisiae sgs1 mgt1 strain, hits give high values. In outline:
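Yeast cells carrying a defined DNA-repair defect were exposed to test compounds. Growth inhibition was measured relative to vehicle-treated controls.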

Assay [4] can be described thus: NCI Yeast Anticancer Drug Screen. Data for the cln2 rad14 strain (AID 165).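 Also: 0% = growth equal to vehicle treated cultures.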 Conditions: S. cerevisiae cln2 rad14 strain, hits give high values. In outline:
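Yeast carrying cln2 and rad14 alterations (cell cycle control and DNA damage repair) were exposed to compounds. Growth inhibition was measured against vehicle-treated controls.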

Assay [5] can be described thus: NCI Yeast Anticancer Drug Screen. Data for the bub3 strain (AID 167). The settings on record: S. cerevisiae bub3 mutant strain, hits give high values. In outline: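 Compounds were applied to a genetically altered yeast strain carrying a cell-cycle control defect. Growth inhibition was scored against vehicle-treated controls.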
Assay [6] in a line: NCI Yeast Anticancer Drug Screen. Data for the mlh1 rad18 strain (AID 175). Conditions: S. cerevisiae mlh1 rad18 strain growth inhibition, hits give high values. In outline:
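Growth inhibition of the yeast strain was measured after compound exposure and expressed relative to vehicle-treated controls. The strain carries defined defects in DNA damage repair.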

Where [7] appears, read: at 5.0 µM (retest, dose inferred, filed as 0.5).
Where [8] appears, read: at 50.0 µM (retest, dose inferred, filed as 5.0).

Each structure is given as a SMILES string. About 79,000 compounds went through this panel and 15% of them were active in at least one assay; those are over-represented in the sample as a whole. Values without a mark were called inactive. Calls of active or inactive are those of the source. Rule as the data show it: active = growth inhibition above about 70%; inactive = the rest.

For `Cc1ccnc2sc3ccccc3c(=O)c12`, the growth inhibition in assay [1] (setting [7]) is 15%; in assay [1] (setting [8]), 96% (active); in assay [1] (at 50.0 µM), 86.8% (active); in assay [2] (setting [7]), 14%; in assay [2] (setting [8]) it was 93% (active); in assay [2] (at 50.0 µM), 82.5% (active). Further, the growth inhibition in assay [3] (setting [7]) was 4%; in assay [3] (setting [8]), 92% (active); in assay [3] (at 50.0 µM) it was 80.6% (active); in assay [4] (setting [7]), 4%; in assay [4] (setting [8]) it was 76% (active); in assay [4] (at 50.0 µM), 68.5%. Also, the growth inhibition is 6% in assay [5] (setting [7]); 92% (active) in assay [5] (setting [8]); 83.5% (active) in assay [5] (at 50.0 µM); 11% in assay [6] (setting [7]); 95% (active) in assay [6] (setting [8]); 83.9% (active) in assay [6] (at 50.0 µM).
On to `CSC1NNC2(C(=O)N1)c1ccccc1-c1ccccc12` (stereo not given), for which the growth inhibition in assay [1] (setting [7]) was -2%; in assay [1] (setting [8]) it was 96% (active); in assay [1] (at 50.0 µM), 87.3% (active); in assay [2] (setting [7]), -15%; in assay [2] (setting [8]) it was 98% (active); in assay [2] (at 50.0 µM), 87.9% (active). The growth inhibition in assay [3] (setting [7]) was 2%; in assay [3] (setting [8]) it was 96% (active); in assay [3] (at 50.0 µM), 90.7% (active); in assay [4] (setting [7]) it was 9%; in assay [4] (setting [8]), 96% (active); in assay [4] (at 50.0 µM), 88.5% (active). In addition, the growth inhibition in assay [5] (setting [7]) is 13%; in assay [5] (setting [8]) it was 97% (active); in assay [5] (at 50.0 µM), 91.7% (active); in assay [6] (setting [7]), -1%; in assay [6] (setting [8]), 96% (active); in assay [6] (at 50.0 µM), 88.8% (active).
As to `CCCCCCCCCCOC1C(C(O)CNCCCN(C)C)OC2OC3(CCCCC3)OC21` (stereo not given), the growth inhibition in assay [1] (setting [7]) was 1%; in assay [1] (setting [8]), 97% (active); in assay [1] (at 50.0 µM), 91.9% (active); in assay [2] (setting [7]), -27%; in assay [2] (setting [8]), 98% (active); in assay [2] (at 50.0 µM), 93.2% (active). For the same molecule, the growth inhibition in assay [3] (setting [7]) is 7%; in assay [3] (setting [8]), 98% (active); in assay [3] (at 50.0 µM), 91% (active); in assay [4] (setting [7]), 21%; in assay [4] (setting [8]), 97% (active); in assay [4] (at 50.0 µM) it was 90.3% (active). The growth inhibition in assay [5] (setting [7]) is -24%; in assay [5] (setting [8]), 98% (active); in assay [5] (at 50.0 µM), 89% (active); in assay [6] (setting [7]), 5%; in assay [6] (setting [8]) it was 97% (active); in assay [6] (at 50.0 µM), 90.2% (active).
`C1=C(c2ccccc2)CCc2c1ccc1ccccc21`: the growth inhibition in assay [1] (setting [7]) is 5%; in assay [1] (setting [8]) it was -8%; in assay [1] (at 50.0 µM) it was -3.45%; in assay [2] (setting [7]) it was -6%; in assay [2] (setting [8]), 3%; in assay [2] (at 50.0 µM), -10.8%. Also, the growth inhibition in assay [3] (setting [7]) was 1%; in assay [3] (setting [8]), 16%; in assay [3] (at 50.0 µM), 0%; in assay [4] (setting [7]), -9%; in assay [4] (setting [8]), -10%; in assay [4] (at 50.0 µM) it was 4.35%. Besides, the growth inhibition in assay [5] (setting [7]) was 7%; in assay [5] (setting [8]) it was 10%; in assay [5] (at 50.0 µM), 16%; in assay [6] (setting [7]), -1%; in assay [6] (setting [8]), 21%; in assay [6] (at 50.0 µM) it was 5.7%.
For the molecule `O=S(NCc1ccccc1)c1ccccc1` (stereo not given), the growth inhibition was -2% in assay [1] (setting [7]); 13% in assay [1] (setting [8]); 25.6% in assay [1] (at 50.0 µM); 0% in assay [2] (setting [7]); 8% in assay [2] (setting [8]); 28.7% in assay [2] (at 50.0 µM). In addition, the growth inhibition was -2% in assay [3] (setting [7]); -1% in assay [3] (setting [8]); 43.3% in assay [3] (at 50.0 µM); -3% in assay [4] (setting [7]); 4% in assay [4] (setting [8]); 39.4% in assay [4] (at 50.0 µM). Further, the growth inhibition in assay [5] (setting [7]) is 0%; in assay [5] (setting [8]), 10%; in assay [5] (at 50.0 µM), 36.3%; in assay [6] (setting [7]), -1%; in assay [6] (setting [8]), 15%; in assay [6] (at 50.0 µM), 75.7% (active).
For `CCN(CC)c1ccc(NC(C(=O)c2ccccc2)c2ccc3c(c2)OCO3)cc1` (stereo not given), the growth inhibition in assay [1] (setting [7]) is -23%; in assay [1] (setting [8]), -26%; in assay [1] (at 50.0 µM) it was 27.2%; in assay [2] (setting [7]), -3%; in assay [2] (setting [8]), 5%; in assay [2] (at 50.0 µM), 32.7%. For the same molecule, the growth inhibition in assay [3] (setting [7]) is -23%; in assay [3] (setting [8]) it was 14%; in assay [3] (at 50.0 µM) it was 46.1%; in assay [4] (setting [7]), -1%; in assay [4] (setting [8]), -10%; in assay [4] (at 50.0 µM) it was -8.35%. Besides, the growth inhibition in assay [5] (setting [7]) was 3%; in assay [5] (setting [8]), 14%; in assay [5] (at 50.0 µM), 25.9%; in assay [6] (setting [7]), -4%; in assay [6] (setting [8]), 12%; in assay [6] (at 50.0 µM) it was 42.5%.
Regarding `FC(F)(F)c1[nH]nc(-c2ccc(Cl)cc2)c1N=NN1CCOCC1`, the growth inhibition in assay [1] (setting [7]) was 98% (active); in assay [1] (setting [8]) it was 96% (active); in assay [1] (at 50.0 µM), 94.6% (active); in assay [2] (setting [7]), 99% (active); in assay [2] (setting [8]) it was 94% (active); in assay [2] (at 50.0 µM), 95.8% (active). For the same molecule, the growth inhibition is 99% (active) in assay [3] (setting [7]); 94% (active) in assay [3] (setting [8]); 95.4% (active) in assay [3] (at 50.0 µM); 99% (active) in assay [4] (setting [7]); 98% (active) in assay [4] (setting [8]); 91.2% (active) in assay [4] (at 50.0 µM). In addition, the growth inhibition was 99% (active) in assay [5] (setting [7]); 98% (active) in assay [5] (setting [8]); 82.5% (active) in assay [5] (at 50.0 µM); 99% (active) in assay [6] (setting [7]); 97% (active) in assay [6] (setting [8]); 93.6% (active) in assay [6] (at 50.0 µM).
On to `CCCCN=C(c1ccc(O)cc1)c1ccc(OC)cc1O`, for which the growth inhibition was -4% in assay [1] (setting [7]); 20% in assay [1] (setting [8]); 42.7% in assay [1] (at 50.0 µM); -1% in assay [2] (setting [7]); 15% in assay [2] (setting [8]); 18.6% in assay [2] (at 50.0 µM). For the same molecule, the growth inhibition in assay [3] (setting [7]) is -2%; in assay [3] (setting [8]) it was 37%; in assay [3] (at 50.0 µM) it was 64.1%; in assay [4] (setting [7]), -3%; in assay [4] (setting [8]), 20%; in assay [4] (at 50.0 µM) it was 26.6%. Further, the growth inhibition in assay [5] (setting [7]) was -5%; in assay [5] (setting [8]), 42%; in assay [5] (at 50.0 µM), 58%; in assay [6] (setting [7]), -4%; in assay [6] (setting [8]), 22%; in assay [6] (at 50.0 µM), 36%.
For the molecule `COC(=O)/C=N/O`, the growth inhibition in assay [1] (setting [7]) is -17%; in assay [1] (setting [8]) it was 7%; in assay [1] (at 50.0 µM), -19.4%; in assay [2] (setting [7]), -9%; in assay [2] (setting [8]), -6%; in assay [2] (at 50.0 µM), -6.9%. Besides, the growth inhibition in assay [3] (setting [7]) was -5%; in assay [3] (setting [8]), -4%; in assay [3] (at 50.0 µM), 8.85%; in assay [4] (setting [7]) it was 7%; in assay [4] (setting [8]), -1%; in assay [4] (at 50.0 µM), 0.85%. Besides, the growth inhibition in assay [5] (setting [7]) was -19%; in assay [5] (setting [8]) it was -1%; in assay [5] (at 50.0 µM), -14.9%; in assay [6] (setting [7]) it was -2%; in assay [6] (setting [8]) it was -6%; in assay [6] (at 50.0 µM), 36.3%.
Turning to `Nc1ccc2nnnn2c1`, the growth inhibition in assay [1] (setting [7]) was 0%; in assay [1] (setting [8]), 72% (active); in assay [1] (at 50.0 µM), 24.5%; in assay [2] (setting [7]) it was -2%; in assay [2] (setting [8]), 19%; in assay [2] (at 50.0 µM), 38%. Further, the growth inhibition in assay [3] (setting [7]) is 9%; in assay [3] (setting [8]), 76% (active); in assay [3] (at 50.0 µM) it was 46.8%; in assay [4] (setting [7]) it was 3%; in assay [4] (setting [8]) it was 27%; in assay [4] (at 50.0 µM), 31.2%. Further, the growth inhibition in assay [5] (setting [7]) is 10%; in assay [5] (setting [8]), 78% (active); in assay [5] (at 50.0 µM), 5.8%; in assay [6] (setting [7]) it was 14%; in assay [6] (setting [8]), 91% (active); in assay [6] (at 50.0 µM), 70.5% (active).
